# Reference: the supplement of paper PMC10849652
# About 8,800 targets were measured; listed, in parts, are those with a hit and a random draw of the rest. About 0.5% of all pairs of compound and target were hits.
# Compound: CC(=O)c1cnc2ccc(-c3cc(Cl)c(O)c(Cl)c3)nc2c1N[C@H]1CC[C@H](CN(C)C)CC1
# Experiment: log2 fold change, soluble protein after heating vs DMSO (PISA); higher = thermal stabilisation; K562 lysate, 10 uM; active = over 0.2 and 3.5 SD of the protein, either way, in both replicates (recomputed)
# Method in brief: (§1)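 Following dounce homogenisation of K562 pellets in PBS pH 7.4 with 1 mM MgCl2, crude extract at 1 mg/mL protein was incubated for 30 min with 10 μM compound. Aliquots were then heated for 3 min over 48°C-58°C and pooled, NP-40 was added to 0.5% at 4°C, and soluble protein was recovered as the supernatant at 21,000xg for 90 min. Channel-sum-equalised TMTpro 16plex LC-MS/MS quantified this protein. Each value, from duplicates, is a log-two fold change in thermal stability relative to solvent controls.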
# Chain of UniProt Q8N0Z6 (Q8N0Z6 whole entry, looked up): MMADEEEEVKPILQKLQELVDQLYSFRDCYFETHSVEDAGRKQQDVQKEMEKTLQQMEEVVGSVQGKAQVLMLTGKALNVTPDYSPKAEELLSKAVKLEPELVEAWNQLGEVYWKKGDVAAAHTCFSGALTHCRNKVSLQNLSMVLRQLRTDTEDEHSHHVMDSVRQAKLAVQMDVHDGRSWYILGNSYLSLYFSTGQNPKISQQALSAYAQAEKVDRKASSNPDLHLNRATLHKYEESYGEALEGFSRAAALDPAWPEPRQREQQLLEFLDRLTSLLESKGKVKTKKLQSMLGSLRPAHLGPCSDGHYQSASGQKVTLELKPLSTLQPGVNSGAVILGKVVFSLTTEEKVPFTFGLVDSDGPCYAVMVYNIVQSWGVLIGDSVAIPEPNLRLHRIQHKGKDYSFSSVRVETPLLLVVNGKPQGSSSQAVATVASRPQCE
# Chain of UniProt Q07157 (Q07157 whole entry, looked up): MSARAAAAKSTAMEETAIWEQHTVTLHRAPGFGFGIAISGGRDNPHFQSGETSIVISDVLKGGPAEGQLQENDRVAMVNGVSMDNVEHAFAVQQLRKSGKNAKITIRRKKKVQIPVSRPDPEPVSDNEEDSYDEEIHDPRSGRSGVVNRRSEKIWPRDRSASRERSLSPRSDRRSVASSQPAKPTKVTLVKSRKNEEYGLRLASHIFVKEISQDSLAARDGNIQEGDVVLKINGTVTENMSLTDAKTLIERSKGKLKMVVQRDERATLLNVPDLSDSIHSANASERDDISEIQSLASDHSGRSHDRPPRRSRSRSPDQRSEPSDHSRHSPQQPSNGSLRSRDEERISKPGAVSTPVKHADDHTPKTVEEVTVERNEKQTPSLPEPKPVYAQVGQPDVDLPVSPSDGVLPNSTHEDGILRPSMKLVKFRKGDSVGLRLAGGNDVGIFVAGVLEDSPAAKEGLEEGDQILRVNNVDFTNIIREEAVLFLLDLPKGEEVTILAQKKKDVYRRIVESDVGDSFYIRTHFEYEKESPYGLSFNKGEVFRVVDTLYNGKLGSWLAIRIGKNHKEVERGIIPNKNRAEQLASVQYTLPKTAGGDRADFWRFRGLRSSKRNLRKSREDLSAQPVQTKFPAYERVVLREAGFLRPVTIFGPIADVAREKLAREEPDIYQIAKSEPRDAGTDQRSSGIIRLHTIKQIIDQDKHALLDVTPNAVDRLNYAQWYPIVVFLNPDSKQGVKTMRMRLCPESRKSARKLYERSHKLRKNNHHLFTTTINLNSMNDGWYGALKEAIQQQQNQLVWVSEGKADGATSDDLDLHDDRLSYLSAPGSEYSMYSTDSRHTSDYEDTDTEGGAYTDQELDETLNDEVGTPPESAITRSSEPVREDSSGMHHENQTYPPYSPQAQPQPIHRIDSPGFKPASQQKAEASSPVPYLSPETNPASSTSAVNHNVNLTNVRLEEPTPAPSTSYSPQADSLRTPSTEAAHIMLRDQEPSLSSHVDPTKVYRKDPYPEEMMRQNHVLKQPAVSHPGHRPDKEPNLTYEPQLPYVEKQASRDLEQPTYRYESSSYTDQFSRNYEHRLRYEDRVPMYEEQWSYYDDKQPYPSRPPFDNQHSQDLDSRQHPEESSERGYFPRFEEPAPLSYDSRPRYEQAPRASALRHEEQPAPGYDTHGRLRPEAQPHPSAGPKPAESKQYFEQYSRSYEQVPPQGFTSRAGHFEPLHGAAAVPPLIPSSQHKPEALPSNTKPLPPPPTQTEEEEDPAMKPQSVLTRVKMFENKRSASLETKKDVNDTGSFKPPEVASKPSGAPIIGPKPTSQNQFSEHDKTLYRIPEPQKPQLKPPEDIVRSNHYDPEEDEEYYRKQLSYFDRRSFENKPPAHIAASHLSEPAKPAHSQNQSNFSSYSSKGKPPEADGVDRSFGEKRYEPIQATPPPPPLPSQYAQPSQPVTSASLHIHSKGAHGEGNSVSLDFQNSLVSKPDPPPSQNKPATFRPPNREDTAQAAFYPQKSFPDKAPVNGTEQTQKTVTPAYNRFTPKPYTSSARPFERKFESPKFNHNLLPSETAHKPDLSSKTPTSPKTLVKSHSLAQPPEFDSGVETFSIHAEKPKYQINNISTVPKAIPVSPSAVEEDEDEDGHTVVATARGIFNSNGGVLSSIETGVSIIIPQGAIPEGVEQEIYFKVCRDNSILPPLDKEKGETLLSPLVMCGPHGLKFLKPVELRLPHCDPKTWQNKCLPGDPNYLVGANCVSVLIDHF
# Chain of UniProt Q01085 (Q01085 whole entry, looked up): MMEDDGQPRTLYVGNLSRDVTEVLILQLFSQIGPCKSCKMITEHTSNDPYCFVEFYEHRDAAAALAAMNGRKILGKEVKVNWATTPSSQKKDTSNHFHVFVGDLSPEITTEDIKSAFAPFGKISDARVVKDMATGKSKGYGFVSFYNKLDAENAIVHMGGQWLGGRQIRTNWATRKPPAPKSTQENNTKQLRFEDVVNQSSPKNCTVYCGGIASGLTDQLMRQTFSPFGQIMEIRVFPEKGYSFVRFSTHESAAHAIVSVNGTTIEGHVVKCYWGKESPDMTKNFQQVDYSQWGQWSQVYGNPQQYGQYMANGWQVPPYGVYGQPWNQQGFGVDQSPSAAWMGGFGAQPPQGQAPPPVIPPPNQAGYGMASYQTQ
# Chain of UniProt P67936 (P67936 whole entry, looked up): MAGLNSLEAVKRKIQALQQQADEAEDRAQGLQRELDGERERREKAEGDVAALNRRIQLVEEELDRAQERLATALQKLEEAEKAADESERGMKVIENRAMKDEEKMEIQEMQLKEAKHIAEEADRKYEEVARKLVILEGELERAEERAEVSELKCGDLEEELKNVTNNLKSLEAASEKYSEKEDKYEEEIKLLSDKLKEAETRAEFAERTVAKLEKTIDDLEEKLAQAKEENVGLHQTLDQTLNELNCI
# Chain of UniProt Q9UNY4 (Q9UNY4 whole entry, looked up): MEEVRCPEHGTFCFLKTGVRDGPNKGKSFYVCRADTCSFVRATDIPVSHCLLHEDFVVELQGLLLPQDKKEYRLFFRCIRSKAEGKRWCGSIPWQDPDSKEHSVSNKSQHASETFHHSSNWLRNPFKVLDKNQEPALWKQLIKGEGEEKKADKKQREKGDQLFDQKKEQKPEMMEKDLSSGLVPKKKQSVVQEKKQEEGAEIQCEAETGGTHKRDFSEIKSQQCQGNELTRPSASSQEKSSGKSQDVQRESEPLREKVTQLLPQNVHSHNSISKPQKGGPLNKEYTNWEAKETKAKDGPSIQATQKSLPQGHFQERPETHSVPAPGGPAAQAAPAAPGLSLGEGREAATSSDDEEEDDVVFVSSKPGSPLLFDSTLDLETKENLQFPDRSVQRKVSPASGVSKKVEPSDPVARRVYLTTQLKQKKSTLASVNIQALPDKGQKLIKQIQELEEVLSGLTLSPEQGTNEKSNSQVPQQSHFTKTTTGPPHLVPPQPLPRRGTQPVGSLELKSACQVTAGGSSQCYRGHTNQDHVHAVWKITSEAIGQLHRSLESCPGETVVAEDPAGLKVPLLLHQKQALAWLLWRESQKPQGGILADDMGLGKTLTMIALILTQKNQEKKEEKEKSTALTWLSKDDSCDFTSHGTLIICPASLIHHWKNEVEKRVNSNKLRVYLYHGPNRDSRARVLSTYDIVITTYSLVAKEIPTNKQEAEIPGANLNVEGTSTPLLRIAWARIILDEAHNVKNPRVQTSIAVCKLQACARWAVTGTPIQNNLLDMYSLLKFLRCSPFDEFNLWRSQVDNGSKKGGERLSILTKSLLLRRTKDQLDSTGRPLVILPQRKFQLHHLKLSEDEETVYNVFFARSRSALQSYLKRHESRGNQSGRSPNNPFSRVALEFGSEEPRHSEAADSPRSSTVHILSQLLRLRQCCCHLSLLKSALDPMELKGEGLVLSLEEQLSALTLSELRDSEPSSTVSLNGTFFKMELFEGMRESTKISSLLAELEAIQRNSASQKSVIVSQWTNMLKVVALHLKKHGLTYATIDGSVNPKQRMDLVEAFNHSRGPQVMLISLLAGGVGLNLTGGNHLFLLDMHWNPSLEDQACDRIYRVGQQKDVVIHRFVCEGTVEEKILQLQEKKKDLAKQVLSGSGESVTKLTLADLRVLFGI
# Chain of UniProt Q53H54 (Q53H54 whole entry, looked up): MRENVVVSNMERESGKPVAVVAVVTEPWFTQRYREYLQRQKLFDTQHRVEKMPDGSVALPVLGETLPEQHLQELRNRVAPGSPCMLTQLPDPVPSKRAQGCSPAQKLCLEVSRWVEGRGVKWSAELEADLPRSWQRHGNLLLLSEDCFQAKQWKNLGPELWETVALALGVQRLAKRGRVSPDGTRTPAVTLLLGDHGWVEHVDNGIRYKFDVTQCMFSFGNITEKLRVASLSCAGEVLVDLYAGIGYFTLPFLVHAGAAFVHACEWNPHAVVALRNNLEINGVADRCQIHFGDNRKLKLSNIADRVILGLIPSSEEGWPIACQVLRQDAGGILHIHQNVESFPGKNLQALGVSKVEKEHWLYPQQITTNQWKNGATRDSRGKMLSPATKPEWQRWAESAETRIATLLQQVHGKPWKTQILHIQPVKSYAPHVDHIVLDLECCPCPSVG
# Chain of UniProt P51668 (P51668 whole entry, looked up): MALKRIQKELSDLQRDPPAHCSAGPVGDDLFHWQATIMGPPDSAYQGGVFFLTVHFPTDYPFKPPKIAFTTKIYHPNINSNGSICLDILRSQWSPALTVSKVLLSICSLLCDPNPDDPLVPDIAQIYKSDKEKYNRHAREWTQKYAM
# Chain of UniProt Q13595 (Q13595 whole entry, looked up): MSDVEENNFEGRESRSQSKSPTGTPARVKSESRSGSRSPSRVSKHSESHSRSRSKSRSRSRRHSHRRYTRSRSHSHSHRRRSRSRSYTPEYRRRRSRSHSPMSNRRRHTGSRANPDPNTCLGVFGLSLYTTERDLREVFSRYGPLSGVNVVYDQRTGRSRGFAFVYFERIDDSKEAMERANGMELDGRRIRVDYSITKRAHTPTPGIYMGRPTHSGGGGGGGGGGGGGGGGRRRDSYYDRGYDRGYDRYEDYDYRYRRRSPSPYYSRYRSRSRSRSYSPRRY
# Chain of UniProt Q9P0S9 (Q9P0S9 whole entry, looked up): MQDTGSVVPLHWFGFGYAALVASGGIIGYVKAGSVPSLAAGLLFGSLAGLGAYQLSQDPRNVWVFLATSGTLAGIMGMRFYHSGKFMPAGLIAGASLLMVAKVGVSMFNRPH
row,Target,log2 fold change
1,TOR3A (UniProt Q9H497),0.023 (inactive)
2,TRAF2 isoform 2 (UniProt Q12933),-0.002 (inactive)
3,TBRG4 (UniProt Q969Z0),0.025 (inactive)
4,TBL3 (UniProt Q12788),-0.016 (inactive)
5,UBE3B (UniProt Q7Z3V4),0.019 (inactive)
6,TRA2A (UniProt Q13595),-0.018 (inactive)
7,TJP1 isoform 2 (UniProt Q07157),-0.001 (inactive)
8,TPM4 isoform 2 (UniProt P67936),0.016 (inactive)
9,TUBGCP3 (UniProt Q96CW5),0.018 (inactive)
10,TGOLN2 isoform 7 (UniProt O43493),0.013 (inactive)
11,TSPAN13 (UniProt O95857),-0.001 (inactive)
12,TIMELESS (UniProt Q9UNS1),-0.079 (inactive)
13,TRMT2A (UniProt Q8IZ69),0.005 (inactive)
14,TTC12 isoform 2 (UniProt Q9H892),-0.073 (inactive)
15,TMPO (UniProt P42167),0.009 (inactive)
16,TBK1 (UniProt Q9UHD2),0.159 (inactive)
17,TGFBRAP1 (UniProt Q8WUH2),0.022 (inactive)
18,TMEM14C (UniProt Q9P0S9),0.085 (inactive)
19,TMEM164 (UniProt Q5U3C3),-0.066 (inactive)
20,TPM3 (UniProt P06753),-0.001 (inactive)

row,Target,log2 fold change
1,TTI2 (UniProt Q6NXR4),0.016 (inactive)
2,TBC1D23 (UniProt Q9NUY8),0.002 (inactive)
3,TRIM25 (UniProt Q14258),-0.001 (inactive)
4,UBE2D1 (UniProt P51668),0.017 (inactive)
5,TPP2 (UniProt Q5VZU9),-0.025 (inactive)
6,TRMT12 (UniProt Q53H54),-0.009 (inactive)
7,TCAF2 (UniProt A6NFQ2),-0.009 (inactive)
8,TRIM56 (UniProt Q9BRZ2),0.007 (inactive)
9,TTC27 (UniProt Q6P3X3),0.017 (inactive)
10,UBR5 (UniProt O95071),-0.005 (inactive)
11,TROAP (UniProt Q12815),-0.096 (inactive)
12,TUBGCP2 isoform 4 (UniProt Q9BSJ2),0.042 (inactive)
13,TTC5 (UniProt Q8N0Z6),0.007 (inactive)
14,TRIM33 (UniProt H0Y612),-0.003 (inactive)
15,TP53RK (UniProt Q96S44),-0.059 (inactive)
16,TFCP2 (UniProt Q12800),0.054 (inactive)
17,TIAL1 isoform 2 (UniProt Q01085),-0.004 (inactive)
18,TRIM65 (UniProt Q6PJ69),0.073 (inactive)
19,TTF2 (UniProt Q9UNY4),-0.121 (inactive)
20,TRAPPC9 isoform 2 (UniProt Q96Q05),0.019 (inactive)

# Compound: CC(C)(C)Cn1c(N)nc2ccc(-c3[nH]c(C(C)(C)C)nc3-c3ccc(F)cc3)nc21 [ralimetinib]
# Experiment: as above
# Method in brief: as §1
row,Target,log2 fold change
1,TOR3A (UniProt Q9H497),0.002 (inactive)
2,TRAF2 isoform 2 (UniProt Q12933),0.022 (inactive)
3,TBRG4 (UniProt Q969Z0),0.002 (inactive)
4,TBL3 (UniProt Q12788),0.027 (inactive)
5,UBE3B (UniProt Q7Z3V4),0.02 (inactive)
6,TRA2A (UniProt Q13595),-0.079 (inactive)
7,TJP1 isoform 2 (UniProt Q07157),-0.007 (inactive)
8,TPM4 isoform 2 (UniProt P67936),-0.005 (inactive)
9,TUBGCP3 (UniProt Q96CW5),0.03 (inactive)
10,TGOLN2 isoform 7 (UniProt O43493),-0.065 (inactive)
11,TSPAN13 (UniProt O95857),-0.048 (inactive)
12,TIMELESS (UniProt Q9UNS1),0.006 (inactive)
13,TRMT2A (UniProt Q8IZ69),0.026 (inactive)
14,TTC12 isoform 2 (UniProt Q9H892),0.053 (inactive)
15,TMPO (UniProt P42167),0.018 (inactive)
16,TBK1 (UniProt Q9UHD2),-0.007 (inactive)
17,TGFBRAP1 (UniProt Q8WUH2),0.011 (inactive)
18,TMEM14C (UniProt Q9P0S9),0.129 (inactive)
19,TMEM164 (UniProt Q5U3C3),-0.171 (inactive)
20,TPM3 (UniProt P06753),-0.028 (inactive)

row,Target,log2 fold change
1,TTI2 (UniProt Q6NXR4),0.019 (inactive)
2,TBC1D23 (UniProt Q9NUY8),0.004 (inactive)
3,TRIM25 (UniProt Q14258),-0.013 (inactive)
4,UBE2D1 (UniProt P51668),-0.009 (inactive)
5,TPP2 (UniProt Q5VZU9),-0.018 (inactive)
6,TRMT12 (UniProt Q53H54),0.094 (inactive)
7,TCAF2 (UniProt A6NFQ2),0.078 (inactive)
8,TRIM56 (UniProt Q9BRZ2),0.028 (inactive)
9,TTC27 (UniProt Q6P3X3),-0.012 (inactive)
10,UBR5 (UniProt O95071),0.01 (inactive)
11,TROAP (UniProt Q12815),0.042 (inactive)
12,TUBGCP2 isoform 4 (UniProt Q9BSJ2),-0.007 (inactive)
13,TTC5 (UniProt Q8N0Z6),0.017 (inactive)
14,TRIM33 (UniProt H0Y612),0.135 (inactive)
15,TP53RK (UniProt Q96S44),0.019 (inactive)
16,TFCP2 (UniProt Q12800),0.032 (inactive)
17,TIAL1 isoform 2 (UniProt Q01085),-0.063 (inactive)
18,TRIM65 (UniProt Q6PJ69),0.046 (inactive)
19,TTF2 (UniProt Q9UNY4),0.035 (inactive)
20,TRAPPC9 isoform 2 (UniProt Q96Q05),0.055 (inactive)
